DT40 TDP1 CPT – growth inhibition of DT40 Tdp1-/-;hTDP1 cells with camptothecin (screen for TDP1 inhibitors); chicken DT40 Tdp1-/-;hTDP1 cells + 20 nM CPT, ATP luminescence, 48 h; Potency, µM (doses to about 46.2 µM), without a hit: at the highest dose activity change, negative = growth inhibition, hits mostly inhibitors; hit rate 12% among 420,000; AID 686979; also: nearly all actives have a fitted effect of over 55% in size
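Chicken DT40 Tdp1-/- cells complemented with human TDP1, 400 cells/well, exposed to compounds plus 20 nM camptothecin for at least 48 h at 37 C; viability read as ATP content by CellTiter-Glo luminescence.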
KB-V1 cytotox – KB-V1 MDR subline cytotoxicity | AID 1347076 | Potency, µM (series often up to 46.1 µM), hits mostly cytotoxic | hit rate 3.4% among 400,000 | KB-V1 MDR cells viability, CellTiter-Glo, 72 h; also: nearly all actives have a fitted effect of over 60% in size
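KB-V1 MDR subline cells in DMEM (phenol-red free, 10% FBS) exposed to compounds in qHTS concentration series for 72 h at 37 degrees C. Viability read by CellTiter-Glo luminescence; concentration-effect curves fitted after normalization and correction.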
HT1080-NT tox – kills 2HG-producing HT-1080-NT fibrosarcoma cells. AID 686970. Potency, µM (titrated, usually from 46.1 µM), inactives show at the top dose activity, negative = less viability, hits mostly cytotoxic. hit rate 1.6% among 360,000. HT-1080-NT fibrosarcoma viability, CellTiter-Glo ATP luminescence, 48 h;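 also: NT is the 2HG producing partner of a matched IDH1 knockdown line; 0% = DMSO-treated cells and -100% = media-only wells without cells; nearly all actives have a fitted effect of over 55% in size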
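750 cells/well, RPMI + 5% FBS; 2 h settle, compound pin-transfer, 48 h at 37 degrees C. CellTiter-Glo 10 min RT, luminescence. Normalized to DMSO and media-only wells.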
HT1080 IDH1KD tx – HT-1080 IDH1 knockdown cell toxicity (counter line) | hit rate 2% among 360,000 | HT-1080 IDH1 knockdown viability, ATP luminescence, 48 h | AID 686971 | Potency, µM (top dose mostly 46.1 µM), for inactives: at the top dose activity, negative = toxicity, actives largely listed as cytotoxic;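 also: 0% = DMSO wells and -100% = cell-free medium wells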
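Knockdown cells (IDH1KD HT-1080) received compounds 2 h after plating at 750 cells/well and were kept 48 h at 37 °C in 5% FBS RPMI. A CellTiter-Glo luminescence read gave % activity for curve fitting.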
DT40 TDP1 no CPT – qHTS for Inhibitors of human tyrosyl-DNA phosphodiesterase 1 (TDP1): qHTS in cells in absence of CPT. AID 686978, 2013. hit rate 15% among 420,000. DT40 Tdp1-/- hTDP1 cells, no CPT, ATP luminescence, 48 h. Potency, µM (titrated, usually from 46.2 µM), without a hit: top-dose activity change, negative = growth inhibition, most hits filed as inhibitors; also: nearly all actives have a fitted effect of over 55% in size
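Compound effects on proliferation are scored in DT40 Tdp1-/-;hTDP1 cells in the absence of CPT. ATP levels (CellTiter-Glo luminescence) are recorded after a ≥48 hr, 37 °C incubation.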
KB-3-1 cytotox – kills parental KB-3-1 adenocarcinoma cells. hit rate 1.4% among 400,000. Potency, µM (doses to about 46.1 µM), hits mostly cytotoxic. AID 1347075. KB-3-1 viability, CellTiter-Glo ATP luminescence, 72 h; also: nearly all actives have a fitted effect of over 60% in size
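72 h, 37 °C compound treatment of KB-3-1 parental cells; CellTiter-Glo added, 10 min, luminescence read. Data corrected against DMSO-only plates and normalized before curve fitting.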
Active calls of the source: *; i = inactive; u = inconclusive; x = not tested or not shown; ! = a repeat was not active; [ ] = dose if it differs, or a comment. A selection: hits, their analogues and other compounds. The true share with any hit is near 19%. Calls follow the shape of the dose curve; as a rule, active = well fitted curve in the direction sought with a large enough effect; inconclusive = small, poorly fitted or top-dose-only effect, or another doubt; inactive = no such curve, though single readings can be large; an effect the other way counts as inactive or inconclusive. Unless noted, % is scaled to controls: 0 for no effect and ±100 for the full control effect; potency is read from the fitted curve at half-maximal effect.

SMILES	DT40 TDP1 CPT	KB-V1 cytotox	HT1080-NT tox	HT1080 IDH1KD tx	DT40 TDP1 no CPT	KB-3-1 cytotox
O=C(N/N=C/c1ccc(O)c(Br)c1)c1cc2c(ccc3ccccc32)o1	u	i	-1.4%	25.6%	-4.1%	i
COc1cccc(NC(=O)CN(C)C(C)C(=O)NC(C)c2ccc(Cl)cc2Cl)c1 (stereo unspecified)	u	u	-0.2%	0.6%	18.4µM*	i
CCN(CC)C(=O)C1=C(C)N(Cc2ccc(C(C)(C)C)cc2)C(=O)C(CC(=O)NCCN2CCOCC2)C1 (stereo unspecified)	-24.6%	i	-2.7%	-9.4%	-26.4%	i
CS(=O)c1nc(-c2ccc(Br)cc2)cc(-c2ccccc2)c1C#N (stereo unspecified)	1.84µM*	u	5.62µM*	3.55µM*	2.59µM*	u
O=C(NC1CC(=O)N(c2ccc(F)cc2)C1)c1ccc(S(=O)(=O)N2CCOCC2)cc1 (stereo unspecified)	-7.4%	x	x	x	-19.8%	x
O=C(NCC1CCCO1)c1cccc2c1C(=O)c1ccc(N3CCC(Cc4ccccc4)CC3)cc1S2(=O)=O (stereo unspecified)	u	23.1µM*	-12.1%	-18.9%	20.6µM*	u
Cc1ccc(CSC2=Nc3ccccc3C3=NC(CC(=O)NC4CCCCC4)C(=O)N23)cc1 (stereo unspecified)	1.16µM*	x	x	x	1.16µM*	x
C=CCNC(=S)N1CCC(C(=O)c2ccc(OC)cc2)CC1	u	u	-16.9%	-28.8%	u	i
CC(=O)c1ccc(NC(=O)c2ncn(-c3ccccc3)n2)cc1	u	i	x	x	-16.8%	i
COc1ccc(-n2nc(C(=O)N3CCN(c4cccc(C)c4C)CC3)c3c4ccccc4n(C)c3c2=O)cc1	-17.4%	i	x	x	-8.8%	i
O=C(NC(=O)c1ccccc1O)c1ccc2c(c1)CCO2	-24.7%	i	-10.5%	-1.1%	20.6µM*	i
COC(=O)[C@]12CCCCC=C1N(CCC1=CCCCC1)C(=O)[C@H](CC(=O)NCCCN1CCCC1=O)C2	u	i	0.5%	u	u	i
CC(C)N(C)C1=CC(=O)C(N(C)C(C)C)=CC1=O	23.1µM*	u	-5.5%	2.5%	u	i
COc1cc(CN2c3ccc(Br)cc3C(=O)CS2(=O)=O)cc(OC)c1	u	i	x	x	u	i
CCOc1cc(CNc2ccc(N(C)C)cc2)cc(Br)c1OCC(=O)NC(C)(C)C	18.4µM*	u	u	u	20.6µM*	u
O=C1CCN(Cc2ccccc2)CCN1[C@H](CSc1ccccc1)Cc1ccccc1	23.1µM*	14.6µM*!	-6.9%	-12.7%	20µM*	u
Cc1cccc(NC(=O)COC(=O)CN2C(=O)c3ccccc3C2=O)c1	0.6%	i	-3.5%	-5.0%	1.6%	i
CCC1Nc2ncnc(N3CCOCC3)c2N(Cc2ccc(Br)cc2)C1=O (stereo unspecified)	u	i	-1.9%	-1.3%	u	i
CC1=C(/C=C/C(C)=C/C=C/C(C)=C/C(=O)Oc2c(C)c(C)c3c(c2C)CC[C@@](C)(CCC[C@H](C)CCC[C@H](C)CCCC(C)C)O3)C(C)(C)CCC1	-2.8%	x	x	x	-22.3%	x
Cc1ccc(NC(=O)c2sc3ncnc(N4CCN(c5ccccn5)CC4)c3c2C)c(C)c1	u	i	3.5%	-14.6%	18.4µM*	i
OC[C@@H]1CN(Cc2ccncc2)C[C@H](n2cnc3c(NCc4ccco4)ncnc32)O1	-24.5%	i	u	10.6%	u	i
CN1CCN(c2ccc(CNC(=O)c3ccc(-c4ccc(F)c(F)c4)c4ccoc34)cc2)CC1	u	i	-22.6%	-23.1%	18.4µM*	i
COc1ccccc1N1CCN(C2CC(=O)N(C)C2=O)CC1 (stereo unspecified)	4.5%	u	14.8%	11.3%	-15.5%	i
COc1ccc2[nH]c(=O)c(CN(CCc3ccccc3)C(C)=O)cc2c1	-26.3%	i	9.3%[9.24 µM]	1.9%	-16.5%	i
CC(=O)N1c2ccc(S(=O)(=O)NCC3CCC(C(=O)Nc4cccc(C)c4C)CC3)cc2CC1C (stereo unspecified)	u	x	x	x	20.6µM*	x
SMILES	DT40 TDP1 CPT	KB-V1 cytotox	HT1080-NT tox	HT1080 IDH1KD tx	DT40 TDP1 no CPT	KB-3-1 cytotox
CCOC(=O)c1c(NC(=O)COC(=O)c2ccc(C)s2)sc2c1CC(C)(C)NC2(C)C	u	i	-2.4%	-8.2%	18.4µM*	i
O=C(CN1C(=O)NC(c2ccccc2)(c2ccccc2)C1=O)NCc1ccco1	5.3%	i	6.3%	15.7%	-11.5%	i
Cc1ccc(NC(=O)c2cc3ccccc3o2)cc1S(=O)(=O)N(C)C	29.1µM*	u	u	13.0%	u	i
CCCOC(=O)c1ccc(NC(=O)c2cccc(S(=O)(=O)N3CCN(C(C)=O)CC3)c2)cc1	u	i	u	-27.6%	16.4µM*	i
Cc1ccc(N2CCN(C(=O)c3cc(S(=O)(=O)N4CCCCC4)c[nH]3)CC2)c(C)c1	16.4µM*	i	x	x	16.4µM*	i
O=C(CSc1nc2nn(-c3ccccc3)c(=O)c-2c2n1CCCCC2)Nc1ccccc1[N+](=O)[O-]	20.6µM*	i	-12.9%	-4.8%	u	i
COc1ccccc1N1CSC2=C(C#N)C(c3ccc(SC)cc3)CC(=O)N2C1 (stereo unspecified)	u	u	0.0%	0.4%	23.1µM*	i
CCOC(=O)c1nc(Nc2ccccc2CC)c2ccccc2n1	u	i	-2.6%	-6.5%	18.4µM*	u
O=C(c1ccccc1)c1cc[n+]([O-])cc1	-0.8%	i	-5.7%	-5.9%	-4.9%	i
O=C(Nc1c(O)c2ccccc2[nH]c1=O)c1ccco1	-2.1%	i	6.4%	9.7%	6.7%	i
CC(CCc1ccccc1)NC(=O)CSc1n[nH]c(-c2ccc(F)cc2)n1 (stereo unspecified)	u	x	x	x	23.1µM*	x
CCN(CC)c1ccc(/C=N/N(c2ccccc2)c2ccccc2)c(O)c1	u	16.4µM*	-3.4%	-12.0%	u	i
COc1ccc(Cn2ccc3nc(C)c(C(=O)Nc4ccc(OC)cc4)cc3c2=O)cc1	-15.2%	i	x	x	-20.3%	u
CN(C(=O)c1ccc2c(c1)N(Cc1ccccc1F)C(=O)c1ccccc1S2)C1CCCCC1	u	x	x	x	23.1µM*	x
Cc1nc2ccccc2nc1SCC(=O)N1CCC(C)CC1	u	u	-6.8%	u	u	i
Cc1nc(N2CCCCC2)c2c(C)c(C(=O)Nc3ccccc3C(F)(F)F)sc2n1	2.06µM*	i	-28.6%	u	2.91µM*	i

Assay outcomes deposited in PubChem by National Center for Advancing Translational Sciences (NCATS).
